The list is not random: actives were taken first. Their share in the collection is about 0.86%.
HIV TAR-Tat – HIV-1 TAR-Tat binding disruption | AID 1259389 | z-score (no concentration beside the values) | HIV-1 TAR RNA, Tat peptide displacement FRET; active compounds read high | hit rate 0.6% among 100,000; active means z-score of 3 or more in at least 2 runs
CDC25B CDK2 inh – human CDC25B-CDK2/CyclinA binding inhibition; P30305+P24941; HTRF CDC25B-CDK2/CyclinA binding, anti-His/anti-Flag; active compounds read high; z-score (no concentration beside the values); hit rate 0.72% among 94,000; AID 1259370; in the data active means z-score above about 3.2
Each line names hits and unclear results; the compound was inactive in the other large screens.

CC(C)(C)c1ccc(CN(C(=O)c2cc(=O)c3ccccc3o2)C2CCS(=O)(=O)C2)cc1 (stereo not drawn)	none
Cc1ccc(C2c3c(-c4ccccc4O)n[nH]c3C(=O)N2CC2CCCO2)cc1 (stereo not drawn)	none
CCc1ccc2nc(Nc3ncc4c(n3)CC(c3ccco3)CC4=O)nc(C)c2c1 (stereo not drawn)	HIV TAR-Tat 31.6
Nc1ccc2nc(-c3ccc(Cl)cc3)[nH]c2c1	HIV TAR-Tat 5.1
CCc1ccc(C2CC(=O)Nc3cc4c(cc32)OCCO4)cc1 (stereo not drawn)	CDC25B CDK2 inh 4.41
Cc1nn(-c2ccc3nnc(C)n3n2)c2c1C(c1ccccc1OCc1cccc(F)c1)CC(=O)N2 (stereo not drawn)	none (no result: CDC25B CDK2 inh)
Cn1c(=O)oc2cc(NS(C)(=O)=O)ccc21	none (no result: CDC25B CDK2 inh)
COc1ccc(NC(=O)Cn2nc3c(cc2=O)CCC3)cc1Cl	HIV TAR-Tat 13
Cc1ccc(C)n1-c1nnc(N2CCC(C(=O)NCCN3CCOCC3)CC2)s1	none
COc1ccc(-c2nnc3c4cc5c(cc4n(Cc4ccccc4)cc2-3)OCCO5)cc1OC	none
c1ccc2c(-c3ccncc3)c[nH]c2c1	none (no result: CDC25B CDK2 inh)
CC(C(=O)c1ccccc1)C1(O)C(=O)N(Cc2ccccc2)c2ccccc21 (stereo not drawn)	none (no result: HIV TAR-Tat)
COc1ccc2c(c1)Cc1sc(NC(=O)c3ccc(Br)cc3)nc1-2	CDC25B CDK2 inh 18
C=CCOc1ccc(C2C3=C(CC(C)(C)CC3=O)OC3=C2C(=O)CC(C)(C)C3)cc1OC	none (no result: HIV TAR-Tat)
CCOCCCNc1cc(N2CCC(C)CC2)c2noc3c2c1C(=O)c1ccccc1-3	none
O=C(NCCN1CCOCC1)C1CCN(c2nc3ccccc3n3cccc23)CC1	none (no result: CDC25B CDK2 inh)
O=C(CN1c2ccccc2NC2=C(C(=O)CCC2)C1c1cccs1)Nc1ccc(F)cc1F (stereo not drawn)	none (no result: CDC25B CDK2 inh)
CCSc1nnc(NC(=O)CSc2nc3c(c(=O)n2-c2ccc(F)cc2)SCC3)s1	none
Oc1cc(O)c2c(c1)O[C@H](c1ccc(O)c(O)c1)[C@@H](O)C2	none
Cc1ccc(-c2noc(-c3nnn(-c4ccc(F)cc4F)c3N)n2)cc1	none (no result: CDC25B CDK2 inh)
Cc1sc(-c2c[nH]c3ccccc23)nc1-c1c[nH]c2ccccc12	CDC25B CDK2 inh 18 (no result: HIV TAR-Tat)
Cc1ccc(-c2ccccc2)n1-c1cccc2cccnc12	none
CN(C)c1ccc(C2Nc3ccccc3NC3=C2C(=O)CC(c2cccs2)C3)cc1 (stereo not drawn)	CDC25B CDK2 inh 7.4
CC1=C(C(=O)Nc2ccc3c(c2)OCO3)C2(CCN(C(C)C)CC2)OC1=O	none (no result: CDC25B CDK2 inh)
